Sa growth 42C: S. aureus growth inhibition | S. aureus RN4220 growth, OD600, 20 h, 42 °C; active compounds read low | relative growth, % (no concentration beside the values) | 170,000 tested, 0.53% active | AID 720641;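 active = relative growth at most 50% at the other temperature and 20+ points below 30 °C, or under 10% at both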
S aureus helic: blocks Staphylococcus aureus DNA helicase | purified S. aureus helicase, fluorescence unwinding assay | inhibition, % (test concentration not listed) | 120,000 tested, 0.05% active | AID 485395; in the data active = inhibition above about 25%, passing the limit was not always enough
Large screens that a line does not name were inactive; ! = not active in a repeat. This is a sample that favours compounds with a hit; in the whole collection about 0.52% have one here.

C=CC[n+]1ccc(/C=C/c2ccccc2O)c2ccccc21	S aureus helic 42
NC(=NC(=O)c1ccccc1)c1ccc(C(F)(F)F)cn1	none (no result: S aureus helic)
Cc1ccc(Cn2c(C(C)O)nc3ccccc32)cc1 (stereo not given)	none (no result: Sa growth 42C)
Cn1nnnc1SCC1=C(C(=O)O)N2C(=O)C(NC(=O)C(O)c3ccccc3)C2SC1 (stereo not given)	Sa growth 42C -0.5 (no result: S aureus helic)
O=C1C=CC(=O)N1CC1CCCO1 (stereo not given)	none
O=S(=O)(c1ccc2c(c1)CCCN2)N1CCCCC1	none
Cc1ccc2c(c1)c1c3n2CCCNC3CCC1 (stereo not given)	none
CCSC1=C(C#N)C2(CCCCC2)C(C#N)=C(N)N1	none
Cc1cc(C)cc(C(=O)NCC(c2ccc(N(C)C)cc2)N2CCCC2)c1 (stereo not given)	none (no result: S aureus helic)
COc1ccc(C2=Nn3c(nc4sc5c(c4c3=O)CCCC5)SC2)cc1	none (no result: S aureus helic)
CCOC(=O)c1ccccc1NC(=O)N1CCc2c(sc(C)c2CC)C1c1ccccc1 (stereo not given)	none (no result: S aureus helic)
CCCCS(=O)(=O)c1oc(-c2ccc(F)cc2)nc1S(=O)(=O)c1ccccc1	Sa growth 42C 1.6 (no result: S aureus helic)
O=C(NCc1ccco1)c1ccc2c(=O)n(CCCN3CCCC3=O)c(=S)[nH]c2c1	none
CCC(C)S(=O)(=O)c1oc(-c2ccc(F)cc2)nc1S(=O)(=O)c1ccc(F)cc1 (stereo not given)	Sa growth 42C 15 (no result: S aureus helic)
COCCn1c(O)c(C=NCCn2c(C)nc3ccccc32)c(=O)[nH]c1=S	none
CSc1nnc(COc2cccc(C)c2)n1C	none
CN1CCC(NC(=O)c2cccs2)CC1	none
COc1ccc(C2=Nn3c([n+](C)c4ccccc43)SC2)cc1	Sa growth 42C 1.4
COc1ccccc1C(=O)Nc1nc2ccccc2n1CCOc1ccccc1	Sa growth 42C 1.0
CC1(C)OC(=O)C=C(c2ccc(Cl)cc2)O1	none
CCOc1nnc(NS(=O)(=O)c2ccc(N=Cc3ccccc3O)cc2)s1	Sa growth 42C 7.8
CN1/C(=C/C#N)Sc2ccccc21	none
CN(CC(=O)Nc1ccccc1SCC#N)c1ccccc1	none
COc1ccc(-c2cc(C(F)F)nc(-n3nc(C)cc3C)n2)cc1	none
O=C(O)c1cn(C2CC2)c2cc(N3CCN(C(=S)S)CC3)c(F)cc2c1=O	Sa growth 42C -0.9
CC(C)(C)c1nc2scc(-c3ccc(Cl)cc3)n2n1	none (no result: S aureus helic)
N#CC(C#N)=NNc1ccc2c(c1)OCO2	Sa growth 42C 0.6
COc1ccccc1OCCn1c(NC(=O)c2ccccc2)nc2ccccc21	none (no result: S aureus helic)
CCc1c(N)c2ccccc2[nH]c1=O	none (no result: S aureus helic)
CCN(CC)C(=O)c1ccc2nc(N)sc2c1	none
Cc1cccc2nc(-c3ccccn3)c(Nc3ccccc3)n12	none (no result: S aureus helic)
CN(c1ccccc1)S(=O)(=O)c1ccc(NC(=O)c2nc(S(C)(=O)=O)ncc2Cl)cc1	Sa growth 42C -1.2 (no result: S aureus helic)
CC(C)CN(CC(C)C)c1nnc(NC(=O)NCc2ccco2)s1	none
O=C(/C=C(\O)c1ccc(Br)cc1)C(=O)Nc1ccccc1	none (no result: S aureus helic)
NNc1nc(-c2ccco2)cc(C(F)(F)F)n1	none
CC(=O)NCCCc1nc2ccccc2n1C(C)C	none (no result: Sa growth 42C)
FC(F)(F)c1cccc2c1[nH]c1nc3ccccc3nc12	none
COC(=O)c1ccc(S(=O)(=O)NNc2ncnc3cc(C(C)(C)C)sc23)n1C	none
CS(=O)(=O)c1ncc(Cl)c(C(=O)N2CCN(C(c3ccccc3)c3ccccc3)CC2)n1	Sa growth 42C 4.2
O=c1[nH]c(=O)n(C2CCCO2)cc1F (stereo not given)	Sa growth 42C 6.6!
O=C(COC(=O)c1ccc(CO)cc1)Nc1ccccc1	none
CC1=NN(c2ccccc2)C(=O)/C1=C\c1cn(CCC(=O)O)nc1-c1cc2ccccc2o1	none
CN1CCN(C(=O)c2ccc3c(c2)N(Cc2ccccc2F)C(=O)c2ccccc2S3(=O)=O)CC1	none
CN1CCN(NC(=O)Cc2cccs2)CC1	none
CNS(=O)(=O)c1ccc(NC(=O)CCC(=O)c2ccc(C)cc2)cc1	none
Cc1cccc(Nc2cc(=O)[nH]c(=O)[nH]2)c1	none
COC(=O)CNC(c1ccccc1)c1cc(Br)ccc1NC(=O)CCN1CCOCC1 (stereo not given)	Sa growth 42C 21
CN(C)c1c[nH]c(=O)[nH]c1=O	none
O=C1NC(=S)S/C1=C\C=C\c1ccccc1	Sa growth 42C 6.9
Cc1ccc(N(CC(=O)Nc2cccc(C)c2)S(=O)(=O)c2c(C)n[nH]c2C)cc1	none
CCCCS(=O)(=O)c1oc(-c2cccs2)nc1S(=O)(=O)c1ccc(F)cc1	none (no result: S aureus helic)
Fc1ccc(Cn2c(-c3ccco3)nc3ccccc32)cc1	none (no result: Sa growth 42C)
Cn1nnnc1SCC(=O)NN1C(=O)NC(C)(c2ccccc2)C1=O (stereo not given)	none
CCS(=O)(=O)c1oc(-c2ccc(F)cc2)nc1S(=O)(=O)c1ccccc1	Sa growth 42C 2.2 (no result: S aureus helic)
CS(=O)(=O)CCC(C(=O)Oc1cccc2cccnc12)N1C(=O)c2ccccc2C1=O (stereo not given)	Sa growth 42C 0.7
CCC(=O)Nc1ccc(C(=O)CN2C(=O)NC3(CCCc4ccccc43)C2=O)cc1 (stereo not given)	none
Cc1ccc(CSc2nc3nccnc3c(=O)n2CCC(C)C)cc1	none
CO/N=C(/C(=O)N[C@@H]1C(=O)N2C(C(=O)O)=C(COC(C)=O)CS[C@H]12)c1csc(N)n1	Sa growth 42C 1.1 (no result: S aureus helic)
CC(C)(C)c1ccccc1OCCCCCn1ccnc1	Sa growth 42C -1.0
CCn1cc(C(=O)NN)c(=O)c2cc(F)c(N3CCCC3)cc21	none
CCCC(=O)Nc1ccc(C(=O)NN)cc1	none
Oc1cc2c(cc1C(c1ccc(C(F)(F)F)cc1)N1CCN(c3ccccc3)CC1)OCO2 (stereo not given)	Sa growth 42C -0.7
O=c1cc(C(F)(F)F)[nH]c2c(Br)cccc12	Sa growth 42C 3.1
CCCCn1c(O)c(N=NC(=O)c2ccccc2)c2ccccc21	Sa growth 42C 3.7
CN1/C(=C/C=C/c2oc3ccccc3[n+]2C)Oc2ccccc21	Sa growth 42C -1.0
Cc1onc(-c2ccccc2)c1C(=O)N[C@@H]1C(=O)N2[C@@H]1SC(C)(C)[C@@H]2C(=O)O	Sa growth 42C -1.3 (no result: S aureus helic)
NC(=O)COc1cccc2cccnc12	none
c1ccc(-c2cnnc(N3CCCC3)n2)cc1	none
CC(C)N1CCc2c(sc(NC(=O)C3=COCCO3)c2C(N)=O)C1	S aureus helic 42

Source: PubChem (ICCB-Longwood Screening Facility, Harvard Medical School)
